From PubChem BioAssay (Tox21) come the findings set out here.

Assay [1] in a line: qHTS assay to identify small molecule antagonists of the sonic hedgehog signaling (Shh) pathway (AID 1259369; calls by dose curve; note: nearly all actives have a fitted effect of over 45% in size; note: potency is the fitted concentration of half-maximal effect). The gist of the method: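 Cells are plated and held 4hr at 37 C, compounds (DMSO) are pinned in, conditioned medium is added to stimulate the pathway, and after 24hr luciferase reagent is added for 30min before luminescence is read.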
(qHTS replaces the single test concentration by a dilution series.)

Assay [2] deals with Estrogen receptor beta (Homo sapiens) (UniProt Q92731). The assay is described as follows: qHTS assay to identify small molecule antagonists of the estrogen receptor beta (ER-beta) signaling pathway (AID 1259378; active = well fitted inhibition curve with a large enough effect in the signal ratio in the repeat runs, not every such curve was filed as active; the % refers to the signal ratio; note: potency is the fitted concentration of half-maximal effect). The gist of the method: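 ER-beta-UAS-bla HEK293T cells in 2% charcoal-stripped FBS medium treated with compound plus 1nM final 17-beta-estradiol for 16 hr at 37C. Beta-lactamase reporter read by FRET substrate fluorescence after 2 hours at room temperature.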

Assay [3] is described as follows: qHTS assay to identify small molecule agonists of the estrogen receptor beta (ER-beta) signaling pathway - cell viability counter screen (AID 1259380). Note: nearly all actives have a fitted effect of over 30% in size. Note: potency is the fitted concentration of half-maximal effect. The essentials: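 Cytotoxicity is measured in parallel with the reporter screen: after 16 hr compound exposure at 37C and a 2 hr LiveBLAzer step, CellTiter-Glo is added to the same ER-beta-UAS-bla HEK293T wells and luminescence read after 30 min.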

Assay [4] can be described thus: qHTS assay to identify small molecule antagonists of the estrogen receptor beta (ER-beta) signaling pathway - cell viability counter screen (AID 1259382). Note: series mostly up to about 92 µM; nearly all actives have a fitted effect of over 55% in size. The essentials: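 Cytotoxicity counter screen multiplexed with the beta-lactamase antagonist assay: GripTite HEK293T ER-beta-bla cells were treated 16 hr with test chemicals in the presence of 1nM 17-beta-estradiol, and viability was measured by CellTiter-Glo.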

Assay [5] has as its target Estrogen receptor (Homo sapiens) (UniProt P03372). Nature of the assay: qHTS assay to identify small molecule agonists of the estrogen receptor alpha (ER-alpha) signaling pathway in the presence of an antagonist (AID 1259383; calls by dose curve; note: nearly all actives have a fitted effect of over 15% in size; note: potency is the fitted concentration of half-maximal effect; for activation: top concentration of the series differs between compounds). The essentials:
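Agonist-mode confirmation in the presence of the ER antagonist ICI-182,780 at 10.0nM final. Breast-derived VM7Luc4E2 reporter cells were exposed to compounds for 22hr, and ERE-driven luciferase was quantified by luminescence.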

The nature of assay [6]: qHTS assay to identify small molecule agonists or antagonists of the thyroid stimulating hormone receptor (TSHR) signaling pathway - wild type cell line counter screen (AID 1259384; calls by dose curve). The essentials: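 Wild-type Hek293 cells, 800/well, 18 h at 37C, then compound with Ro20-1724 for 30 min RT. cAMP by HTRF (cAMP-d2/anti-cAMP cryptate), 1 h RT, fluorescence read. 15 concentrations, triplicates.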

The target of assay [7] is Thyrotropin receptor (Homo sapiens) (UniProt P16473). Nature of the assay: qHTS assay to identify small molecule antagonists of the thyroid stimulating hormone receptor (TSHR) signaling pathway (AID 1259385; calls by dose curve; note: nearly all actives have a fitted effect of over 20% in size). The essentials:
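TSHR-HEK293 cells (800/well) plated 18 h, then compounds with Ro20-1724 and TSH at 1.5 ng/mL final, 30 min at room temperature. cAMP quantified by HTRF (cAMP-d2/anti-cAMP-cryptate, 1 h); 15 concentrations in triplicate.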

The nature of assay [8]: qHTS assay to identify small molecule agonists of the estrogen receptor alpha (ER-alpha) signaling pathway in the presence of an antagonist - cell viability counter screen (AID 1259386).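 Note: series mostly up to about 92 µM; cells exposed to compounds for 22 h at 37 °C before the viability read; nearly all actives have a fitted effect of over 30% in size.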 The essentials:
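Cytotoxicity was measured in parallel with the ERE-luciferase agonist screen, in the same wells. The cells were VM7Luc4E2, which endogenously express ER-alpha, and treatment was with compounds plus 10.0nM ICI-182,780 for 22hr.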

Assay [9] can be described thus: qHTS assay to identify small molecule antagonists of the progesterone receptor (PR) signaling pathway - cell viability counter screen (AID 1346798). Note: nearly all actives have a fitted effect of over 50% in size. Note: potency is the fitted concentration of half-maximal effect. The gist of the method:
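HEK293T PR-UAS-bla, 2% charcoal-stripped FBS; 4 hr pre-plate; cpd + R5020, 16 h 37C; LiveBLAzer read first; then CellTiter-Glo 30 min RT, luminescence.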

A short description of assay [10]: qHTS assay to identify small molecule agonists of the progesterone receptor (PR) signaling pathway - cell viability counter screen (AID 1346799; calls by dose curve; note: nearly all actives have a fitted effect of over 45% in size; note: potency is the fitted concentration of half-maximal effect). The essentials: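 Luminescence from CellTiter-Glo, added after the beta-lactamase FRET read in the same wells, gave cytotoxicity in PR-UAS-bla HEK293T cells treated with compounds for 16 hr at 37C.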
Assay [11] in a line: qHTS assay to identify small molecule antagonists of the TGF-beta/Smad signaling pathway - cell viability counter screen (AID 1346824). Note: nearly all actives have a fitted effect of over 50% in size. The gist of the method:
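SBE-bla HEK 293T cells, incubated overnight, then compound plus 0.25 ng/mL TGF-beta1 (stock added) for 5 hr at 37 C. Viability was read in the same wells by CellTiter-Glo luminescence after 30 min at room temperature.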

Assay [12] can be described thus: qHTS assay to identify small molecule agonists of the TGF-beta/Smad signaling pathway - cell viability counter screen (AID 1346829). Note: top concentration of the series differs between compounds; nearly all actives have a fitted effect of over 45% in size. The gist of the method: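 In parallel with the Smad reporter read, viability of HEK 293T cells stably carrying SBE-bla is quantified by ATP luminescence following 5 hr compound treatment.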
Assay [13] in a line: qHTS assay to identify small molecule agonists of the TGF-beta/Smad signaling pathway (AID 1346859; active = well fitted activation curve with a large enough effect in the signal ratio in the repeat runs, not every such curve was filed as active; the % refers to the signal ratio; note: series mostly up to about 77 µM). The essentials:
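SBE-bla HEK 293T, 4,000 cells/well, plated o/n; cpd in DMSO, 5 hr, 37 C/5% CO2; B/G FRET substrate 2 hr RT; ex 405, em 460/530 nm.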

Assay [14] addresses Thyrotropin-releasing hormone receptor (Homo sapiens) (UniProt P34981). The assay is described as follows: qHTS assay to identify small molecule antagonists of the thyrotropin-releasing hormone receptor (TRHR) signaling pathway (AID 1346877; active = well fitted inhibition curve with a large enough effect in the repeat runs, not every such curve was filed as active; note: series mostly up to about 51 µM). The essentials:
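Antagonism is measured as suppression of the calcium response to 1 nM TRH in TRHR-HEK293 cells that have been dye-loaded for 2 h at 37 °C after overnight plating. Each compound is tested at 15 concentrations in triplicate.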

Assay [15] has the same target. Nature of the assay: qHTS assay to identify small molecule agonists of the thyrotropin-releasing hormone receptor (TRHR) signaling pathway (AID 1346891; calls by dose curve; note: series mostly up to about 58 µM). The gist of the method: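 Intracellular calcium rise, read as fluorescence every second for 3 min, served as the agonist signal in dye-loaded HEK293 cells expressing TRHR; each compound ran at 15 concentrations in triplicate.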

Assay [16] in a line: qHTS assay to identify small molecule agonists of the androgen receptor (AR) signaling pathway in the presence of an antagonist - cell viability counter screen (AID 1259379).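 Note: MDA-kb2 human breast cancer cells carrying an MMTV luciferase reporter; series mostly up to about 92 µM; nearly all actives have a fitted effect of over 25% in size.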 The gist of the method: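 Cytotoxicity is assessed by CellTiter-Fluor in MDA-kb2 cells carrying an MMTV-driven luciferase reporter. Cells receive 3.0uM nilutamide plus compounds at 15 concentrations and incubate 16 hr at 37C without CO2 before fluorescence reading.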

In assay [17] the target is Androgen receptor (Homo sapiens) (UniProt P10275). Nature of the assay: qHTS assay to identify small molecule agonists of the androgen receptor (AR) signaling pathway in the presence of an antagonist (AID 1259381; calls by dose curve; note: nearly all actives have a fitted effect of over 15% in size). The gist of the method: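 Agonist-mode confirmation screen: human MDA-kb2 cells stably expressing luciferase under an MMTV promoter bearing AR and GR response elements, co-treated with 3.0uM nilutamide (final). Luminescence measured after 16hr compound incubation.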

Assay [18] deals with Progesterone receptor (Homo sapiens) (UniProt P06401). The assay is described as follows: qHTS assay to identify small molecule agonists of the progesterone receptor (PR) signaling pathway (AID 1346784; calls by dose curve; note: nearly all actives have a fitted effect of over 30% in size). The gist of the method: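 Beta-lactamase reporter read-out: after 16 hr compound treatment at 37C and a further 2 hr at room temperature with LiveBLAzer B/G FRET substrate, fluorescence was measured in PR-UAS-bla HEK 293T cells grown in 2% charcoal-stripped serum.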

For assay [19] the target is unchanged. The assay is described as follows: qHTS assay to identify small molecule antagonists of the progesterone receptor (PR) signaling pathway (AID 1346795; active = well fitted inhibition curve with a large enough effect in the signal ratio in the repeat runs, not every such curve was filed as active; the % refers to the signal ratio; note: potency is the fitted concentration of half-maximal effect). The gist of the method:
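Read-out is fluorescence from the LiveBLAzer B/G FRET substrate, cleaved by a UAS-controlled beta-lactamase in PR-UAS-bla HEK293T cells after 16 hr exposure to compound plus 1 nM promegestone (final), followed by 2 hr at room temperature.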

Unmarked numbers belong to inactive results. Inconclusive results are not listed. The source made the active and inactive calls. Unless noted, calls come from the whole dose curve; as a rule, active = well fitted curve in the direction sought with a large enough effect in the repeat runs; inconclusive = weak or mixed curves; inactive = no such curve, though single readings can be large; an effect the other way counts as inactive or inconclusive.

Progesterone receptor (Homo sapiens), sequence (P06401 whole entry, looked up): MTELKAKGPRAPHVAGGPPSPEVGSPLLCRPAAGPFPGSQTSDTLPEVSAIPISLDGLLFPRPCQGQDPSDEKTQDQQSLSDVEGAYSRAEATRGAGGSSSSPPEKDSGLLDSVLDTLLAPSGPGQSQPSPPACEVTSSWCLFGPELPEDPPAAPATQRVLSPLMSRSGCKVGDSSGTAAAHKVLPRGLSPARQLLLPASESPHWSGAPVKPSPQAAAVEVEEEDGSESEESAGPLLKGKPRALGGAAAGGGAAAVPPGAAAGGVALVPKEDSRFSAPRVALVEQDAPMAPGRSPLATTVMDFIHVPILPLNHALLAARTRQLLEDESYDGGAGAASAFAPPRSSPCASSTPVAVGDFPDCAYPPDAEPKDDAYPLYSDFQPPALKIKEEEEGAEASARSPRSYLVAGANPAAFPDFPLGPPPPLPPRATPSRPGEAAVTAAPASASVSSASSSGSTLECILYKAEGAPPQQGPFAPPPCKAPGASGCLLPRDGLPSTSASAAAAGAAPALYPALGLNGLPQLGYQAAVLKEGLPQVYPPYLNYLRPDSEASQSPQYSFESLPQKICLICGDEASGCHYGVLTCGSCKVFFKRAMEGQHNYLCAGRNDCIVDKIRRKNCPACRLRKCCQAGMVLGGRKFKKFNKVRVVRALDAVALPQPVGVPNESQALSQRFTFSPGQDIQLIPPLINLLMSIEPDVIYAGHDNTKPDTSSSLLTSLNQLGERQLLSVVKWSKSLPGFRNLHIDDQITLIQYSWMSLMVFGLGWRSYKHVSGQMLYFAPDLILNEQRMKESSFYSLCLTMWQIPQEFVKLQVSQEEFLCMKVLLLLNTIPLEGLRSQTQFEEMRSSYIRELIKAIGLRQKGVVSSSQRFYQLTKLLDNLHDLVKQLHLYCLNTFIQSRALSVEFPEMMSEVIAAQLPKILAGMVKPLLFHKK
Estrogen receptor beta (Homo sapiens), sequence (Q92731 whole entry, looked up): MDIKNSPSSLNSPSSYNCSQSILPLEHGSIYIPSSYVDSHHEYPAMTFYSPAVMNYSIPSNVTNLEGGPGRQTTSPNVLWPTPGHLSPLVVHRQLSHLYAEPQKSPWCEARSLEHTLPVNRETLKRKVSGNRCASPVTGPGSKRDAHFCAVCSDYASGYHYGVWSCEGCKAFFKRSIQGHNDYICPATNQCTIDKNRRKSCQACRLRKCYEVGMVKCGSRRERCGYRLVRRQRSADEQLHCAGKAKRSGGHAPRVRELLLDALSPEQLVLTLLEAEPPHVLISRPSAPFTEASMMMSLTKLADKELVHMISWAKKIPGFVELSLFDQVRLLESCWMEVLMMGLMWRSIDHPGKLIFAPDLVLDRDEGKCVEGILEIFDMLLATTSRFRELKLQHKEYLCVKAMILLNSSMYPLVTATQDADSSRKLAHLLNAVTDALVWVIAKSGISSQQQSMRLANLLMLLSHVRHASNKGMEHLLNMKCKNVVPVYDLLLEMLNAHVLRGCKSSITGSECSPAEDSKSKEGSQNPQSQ
Thyrotropin-releasing hormone receptor (Homo sapiens), sequence (P34981 whole entry, looked up): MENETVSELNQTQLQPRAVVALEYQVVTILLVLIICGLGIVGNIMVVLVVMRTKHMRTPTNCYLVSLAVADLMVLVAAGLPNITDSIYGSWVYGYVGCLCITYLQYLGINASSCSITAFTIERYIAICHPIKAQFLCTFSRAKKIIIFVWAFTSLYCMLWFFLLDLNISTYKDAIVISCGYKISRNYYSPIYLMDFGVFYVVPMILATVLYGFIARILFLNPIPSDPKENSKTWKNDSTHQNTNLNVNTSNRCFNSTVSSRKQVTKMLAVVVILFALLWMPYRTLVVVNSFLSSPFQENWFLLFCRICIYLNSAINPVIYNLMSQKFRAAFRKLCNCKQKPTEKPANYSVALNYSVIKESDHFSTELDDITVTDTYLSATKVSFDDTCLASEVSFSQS
Estrogen receptor (Homo sapiens), sequence (P03372 whole entry, looked up): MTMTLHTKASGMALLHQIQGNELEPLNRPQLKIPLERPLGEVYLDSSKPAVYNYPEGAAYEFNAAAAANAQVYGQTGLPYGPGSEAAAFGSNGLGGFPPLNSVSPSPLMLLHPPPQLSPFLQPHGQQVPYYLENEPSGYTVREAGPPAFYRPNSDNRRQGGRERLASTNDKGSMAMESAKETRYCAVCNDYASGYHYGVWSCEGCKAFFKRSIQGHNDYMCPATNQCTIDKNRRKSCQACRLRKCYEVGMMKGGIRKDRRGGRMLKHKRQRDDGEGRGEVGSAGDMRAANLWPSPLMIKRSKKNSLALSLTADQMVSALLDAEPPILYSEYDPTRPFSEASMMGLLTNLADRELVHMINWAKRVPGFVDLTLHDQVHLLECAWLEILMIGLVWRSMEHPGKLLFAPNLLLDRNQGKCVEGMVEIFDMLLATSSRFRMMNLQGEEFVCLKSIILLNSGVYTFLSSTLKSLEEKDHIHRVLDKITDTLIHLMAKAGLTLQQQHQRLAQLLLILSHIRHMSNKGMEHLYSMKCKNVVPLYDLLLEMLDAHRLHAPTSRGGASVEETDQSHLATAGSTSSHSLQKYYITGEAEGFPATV
Thyrotropin receptor (Homo sapiens), sequence (P16473 whole entry, looked up): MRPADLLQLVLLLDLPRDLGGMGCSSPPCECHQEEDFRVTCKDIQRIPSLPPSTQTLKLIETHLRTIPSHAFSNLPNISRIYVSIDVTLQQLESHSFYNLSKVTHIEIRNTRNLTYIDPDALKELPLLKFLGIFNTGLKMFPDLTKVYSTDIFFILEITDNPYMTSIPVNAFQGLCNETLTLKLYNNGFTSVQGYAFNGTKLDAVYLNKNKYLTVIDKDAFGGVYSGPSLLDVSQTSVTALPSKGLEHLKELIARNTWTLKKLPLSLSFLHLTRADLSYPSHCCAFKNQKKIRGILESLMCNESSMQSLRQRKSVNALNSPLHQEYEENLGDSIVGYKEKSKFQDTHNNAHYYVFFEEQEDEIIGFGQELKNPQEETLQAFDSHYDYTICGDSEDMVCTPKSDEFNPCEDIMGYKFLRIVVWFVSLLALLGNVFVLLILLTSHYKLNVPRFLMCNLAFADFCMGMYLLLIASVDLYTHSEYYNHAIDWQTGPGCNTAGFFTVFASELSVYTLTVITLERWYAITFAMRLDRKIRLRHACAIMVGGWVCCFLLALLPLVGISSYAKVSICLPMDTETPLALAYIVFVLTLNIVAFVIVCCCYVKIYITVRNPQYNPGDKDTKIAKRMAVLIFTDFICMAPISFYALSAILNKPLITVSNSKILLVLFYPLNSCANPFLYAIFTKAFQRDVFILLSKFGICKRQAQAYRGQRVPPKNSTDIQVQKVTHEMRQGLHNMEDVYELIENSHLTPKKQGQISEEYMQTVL
Androgen receptor (Homo sapiens), sequence (P10275 whole entry, looked up): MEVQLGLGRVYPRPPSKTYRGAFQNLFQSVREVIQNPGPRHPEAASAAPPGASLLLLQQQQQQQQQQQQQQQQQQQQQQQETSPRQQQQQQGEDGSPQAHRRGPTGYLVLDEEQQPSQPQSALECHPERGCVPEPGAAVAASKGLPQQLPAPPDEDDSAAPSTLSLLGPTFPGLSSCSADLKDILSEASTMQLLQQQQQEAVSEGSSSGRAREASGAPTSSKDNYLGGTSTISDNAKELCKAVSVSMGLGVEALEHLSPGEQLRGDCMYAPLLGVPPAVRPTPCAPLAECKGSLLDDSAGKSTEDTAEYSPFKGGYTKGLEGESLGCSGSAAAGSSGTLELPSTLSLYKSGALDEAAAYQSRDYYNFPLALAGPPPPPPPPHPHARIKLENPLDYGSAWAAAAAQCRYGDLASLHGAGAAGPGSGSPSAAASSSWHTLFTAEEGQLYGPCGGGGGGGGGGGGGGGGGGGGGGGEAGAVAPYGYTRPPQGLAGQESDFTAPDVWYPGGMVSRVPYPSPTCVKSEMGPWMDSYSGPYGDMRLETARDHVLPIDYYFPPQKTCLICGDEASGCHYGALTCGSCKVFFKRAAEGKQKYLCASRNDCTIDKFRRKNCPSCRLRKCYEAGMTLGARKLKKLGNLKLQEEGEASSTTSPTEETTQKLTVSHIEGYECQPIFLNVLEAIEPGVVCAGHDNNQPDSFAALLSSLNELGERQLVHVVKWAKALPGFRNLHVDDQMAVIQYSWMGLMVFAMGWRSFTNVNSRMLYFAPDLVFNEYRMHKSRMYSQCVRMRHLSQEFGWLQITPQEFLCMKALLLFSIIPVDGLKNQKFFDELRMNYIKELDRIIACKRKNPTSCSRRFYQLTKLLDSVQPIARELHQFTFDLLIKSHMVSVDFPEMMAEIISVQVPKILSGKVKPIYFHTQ

Consider `C=C(C)C(=O)OCC`, for which the Potency entry in assay [1], in assay [2], in assay [3], in [4], in assay [5] and in assay [6] was “inactive” each time. Moreover, the Potency result in assay [7], in assay [8], in [9], in assay [10], in [11] and in [13] was “inactive” throughout. Also, in assay [15], the Potency result was “inactive”. The result in assay [12] and in [14] was inactive.
`CC(=O)OC[C@H]1O[C@@H](n2ncc(=O)[nH]c2=O)[C@H](OC(C)=O)[C@@H]1OC(C)=O`: the Potency result in assay [1], in assay [16], in assay [17], in assay [5], in [6] and in [8] was “inactive” throughout. For the same compound, the Potency entry in assay [11], in [13] and in assay [15] was “inactive” each time. For the same compound, the Potency in assay [3] is 1.33 µM (active); in assay [9], 2.37 µM (active). Besides, in assay [12], the compound was called inactive.
In the case of `CC(=O)c1ccc2c(c1)N(CCCN1CCC(CCO)CC1)c1ccccc1S2`, the figures for the Potency in assay [1], in assay [2] and in assay [3] were 11.9 µM (active), 15 µM (active) and 26.6 µM (active), respectively. Also, the Potency entry in assay [5], in assay [11] and in assay [13] was “inactive” in each case. Also, in [12], the compound was called inactive.
In the case of `C/C=C(/C(=C/C)c1ccc(OC(C)=O)cc1)c1ccc(OC(C)=O)cc1`, the results for the Potency in assay [1], in assay [5] and in assay [19] were 29.8 µM (active), 0.0133 µM (active) and 8.41 µM (active), respectively. The Potency entry in assay [16], in [3], in assay [4], in [6], in [7] and in assay [8] was “inactive” each time. The Potency entry in assay [18], in assay [9], in assay [11], in assay [13] and in assay [15] was “inactive” each time. Also, the compound was called inactive in assay [12] and in assay [14].
For the compound `CCCC(=O)Nc1ccc(O)c(C(C)=O)c1`, the Potency result in assay [1], in assay [16], in [3], in [4], in assay [5] and in [6] was “inactive” each time. The Potency entry in assay [7], in assay [8], in assay [18], in assay [9], in assay [10] and in assay [11] was “inactive” in each case. The Potency entry in [13] is “inactive”. In addition, in assay [12], the compound was classed as inactive.
Consider `Cc1cccc(Nc2ccccc2)c1`, for which the Potency entry in assay [1], in assay [16], in assay [3], in assay [17], in [4] and in assay [6] was “inactive” in each case. The Potency entry in assay [7], in [8], in [18], in assay [19], in assay [9] and in [11] was “inactive” throughout. Moreover, in assay [13], the Potency entry is “inactive”. Besides, in assay [12], the outcome was inactive.
Regarding `CNCCCCOc1ccccc1Cc1ccccc1`, the Potency in assay [1] was 10.6 µM (active); in assay [2] it was 11.9 µM (active); in [3], 11.9 µM (active); in assay [19] it was 26.6 µM (active); in assay [9], 6.68 µM (active); in assay [10] it was 6.68 µM (active). The Potency result in assay [5], in [6], in assay [8], in assay [18], in [11] and in [13] was “inactive” each time. Moreover, the compound was called inactive in [14].
In the case of `Brc1c2ccccc2cc2ccccc12`, the Potency entry in [1], in assay [2], in [5], in assay [6], in assay [8] and in assay [9] was “inactive” in each case. In [11], the Potency entry was “inactive”. Also, in [3], the Potency is 61.8 µM (active). Moreover, the compound was classed as inactive in [12].
With `CCCCCCCCCCCc1ccccc1`, the Potency result in [1], in assay [16], in [3], in assay [4], in [5] and in assay [6] was “inactive” throughout. The Potency result in assay [7], in assay [8], in [18], in assay [19], in [10] and in assay [11] was “inactive” throughout. In addition, the Potency entry in [13] was “inactive”. The outcome in [12] and in assay [14] was inactive.
